The values below come from ChEMBL document CHEMBL4513216, “Probing the Open Global Health Chemical Diversity Library for Multistage-Active Starting Points for Next-Generation Antimalarials” (ACS Infect Dis, 2020).

Each structure is given as a SMILES string. Screen size: about 69,000 compounds; about 8,600 (12%) showed an effect of 50% or more. This excerpt belongs to a sample that is enriched for strong results.

The subject of the assay is Plasmodium berghei. The experiment in a line: Screen against P. berghei liver stage (PbLuc), transformed with Luciferase, at 10uM. The class given is functional, HepG2. The conditions noted are these: tested at 10 uM.
In the case of `COc1ccc(-c2n[nH]c(C)c2CC(=O)NCCN2CCOCC2)cc1`, the INHIBITION stood at 29.3%.

`COc1cccc(OCC(=O)N(C)c2cccnc2N(C)C)c1`: the INHIBITION is reported as 33.1%.

Regarding `Cc1cc(NC(=O)NC2CCCc3c2cnn3CCO)n(C)n1` (stereo unspecified), the INHIBITION is recorded as -39.9%.

As to `Cn1cncc1-c1nnc([C@H]2CCN(CC3CCCCC3)C2)o1`, the INHIBITION was -17.1%.

Consider `O=C(Cc1ccc(F)cc1)NCCNS(=O)(=O)C1CCCC1`, for which the INHIBITION amounted to 54.9%.

Regarding `CCCNS(=O)(=O)c1cc2c3c(c1)c(C)cc(=O)n3CCC2`, the INHIBITION is 22.85%.

For `CN(Cc1n[nH]c2c1CCCC2)c1nc2c(c(=O)[nH]1)CCNCC2`, the INHIBITION stood at 10.4%.

`COc1ccc2nnc(CCC(=O)Nc3nc4c(s3)CCCC4)n2n1`: the INHIBITION came to -2.09%.

Regarding `O=c1cc2c(nn1CN1CCC(c3ccccc3)CC1)CCC2`, the INHIBITION is 33.6%.

For the compound `CCc1ccsc1C(=O)NCCn1nc2ccccn2c1=O`, the INHIBITION is recorded as 14.4%.

Turning to `Cc1ncsc1C(=O)N(C)Cc1ccccc1`, the INHIBITION was determined as -15.75%.

As for `O=C(c1cccc(-c2ccc(F)cc2)c1)N1CCC2(CC1)[C@H](O)C[C@@H]2O`, the INHIBITION was -8.47%.

On to `COc1cccc(Cl)c1C(C(=O)O)N(C)Cc1c(C)n[nH]c1C` (stereo unspecified), for which the INHIBITION came to 57.6%.

As to `CC(NC(=O)C1=NN(C)C(=O)CC1)c1ccc(Cl)cc1` (stereo unspecified), the INHIBITION is 20.9%.

On to `CCN(Cc1ccncc1)S(C)(=O)=O`, for which the INHIBITION worked out at 14.3%.

As to `CC(C)C(=O)NS(=O)(=O)c1ccc2c(c1)N(C)CCC2`, the INHIBITION is 39.2%.

With `O=C(NC[C@]12COC[C@H]1CN(Cc1nccs1)C2)c1cscn1`, the INHIBITION is on record as 47.9%.

As for `CN(Cc1ccco1)[C@@H]1CN(CC2CCOCC2)[C@@H]2CCCO[C@H]12`, the INHIBITION is 33.4%.

Consider `Cc1nn(C)c(C)c1CCC(=O)NCC1(C(N)=O)CCOCC1`, for which the INHIBITION worked out at 26.4%.

With `CCc1ncc2c(n1)CN(c1nc(C)ccc1C(=O)O)C2`, the INHIBITION worked out at 9.55%.

Take `CC(C)c1cc(C(=O)N2CCOCC2CC(=O)c2ccco2)nn1C` (stereo unspecified): the INHIBITION came to -4.35%.

Turning to `CC(NS(N)(=O)=O)c1ccc(OCc2ccc(F)cc2)cc1` (stereo unspecified), the INHIBITION is listed as 14.6%.

As to `COc1ccc(CN2CC(O)CN(C(=O)CC(C)C)CC2=O)cc1` (stereo unspecified), the INHIBITION worked out at 19.2%.

On to `COc1ccc(C(=O)Nc2c(C)nn(C(C)C)c2C)cc1`, for which the INHIBITION is 10%.

As to `Cc1cc(C2CCCN2Cc2nc3ccccc3o2)on1` (stereo unspecified), the INHIBITION is -12.2%.

Turning to `Cc1ccc(-c2noc(CN3CCCC(Cn4cncn4)C3)n2)cc1` (stereo unspecified), the INHIBITION is given as 48.2%.

`O=C(CN1CCc2cncnc2C1)NC(C1CC1)C1CC1`: the INHIBITION stood at 57%.

Take `C[C@@H]1CN(C2Cc3ccccc3C2)CC[C@@]1(O)C1CCOCC1`: the INHIBITION came out at 10.2%.

For the compound `CC1CCC(NC(=O)CNC2(c3ccc(F)cc3)CCOCC2)CC1` (stereo unspecified), the INHIBITION was 12.8%.

On to `Cc1cnn(CC2CCCN2CC(=O)Nc2cc(C)on2)c1` (stereo unspecified), for which the INHIBITION is given as -23.9%.

With `CCC(C)(NCC(=O)Nc1nc(C)cs1)c1nc(C)cs1` (stereo unspecified), the INHIBITION is on record as 12.2%.

In the case of `CCN(Cc1cnn(C)c1)C[C@H]1CC[C@@H](Cc2ccc(C)nc2)O1`, the INHIBITION was found to be 12.9%.

With `O=C(c1cccnc1O)N1CCOC(Cc2cccc(C(F)(F)F)c2)C1` (stereo unspecified), the INHIBITION is recorded as 31.7%.

Regarding `O=C(NCCC1CC1)NCc1cccc(-n2ccnc2)c1`, the INHIBITION is 21.6%.

Consider `CC(C)(C)C(=O)N1C[C@@H](F)[C@@H](OCc2nc3ccccc3o2)C1`, for which the INHIBITION stood at 70.7%.

As for `O=C(c1cncs1)N1CCOCC(Cc2ccncn2)C1` (stereo unspecified), the INHIBITION is recorded as 11.235%.

As to `Nc1cnn(CC(=O)N2CCCCC2)c1`, the INHIBITION came to 34%.

With `CC(C)c1nn(C)c(N(C)C)c1CNCC(O)COc1ccccc1` (stereo unspecified), the INHIBITION was -37.2%.

Regarding `CN1CCC(N(Cc2ccco2)S(=O)(=O)c2ccc(Cl)cc2)CC1`, the INHIBITION is 27.9%.

In the case of `Clc1ccc(CNc2cnn(CCN3CCOCC3)c2)cc1Cl`, the INHIBITION is given as 56%.

For the compound `COc1ccc(C)nc1NC(=O)Cc1c(C)nn(C)c1C`, the INHIBITION is 41.6%.

In the case of `Nc1nc(CCCNC(=O)c2ccc(C3CCCNC3)cc2)cs1` (stereo unspecified), the INHIBITION is -3.58%.

For `Cc1cnc(N2CCOC(C(=O)NCc3ccccc3)C2)s1` (stereo unspecified), the INHIBITION came to 12.8%.

On to `COCC1CN(C(=O)COc2ccc(C)cc2)Cc2cn(C)nc21` (stereo unspecified), for which the INHIBITION was 5.96%.

`CCNc1cc2c(nn1)CCN(C(=O)c1cc(C)n(C3CC3)c1C)C2`: the INHIBITION amounted to 35.9%.

In the case of `Cc1ccc(N[C@@H]2CN(Cc3cc(C)on3)C[C@@H]3CCCO[C@@H]32)nn1`, the INHIBITION was -24.1%.

Take `COc1ccc(CN2CCC(C(N)=O)CC2)cc1SC(F)(F)F`: the INHIBITION came to 52.2%.

For `O=C(NC1CC1)[C@H]1C[C@H]2OCC[C@H]2N(Cc2ccc3ccccc3n2)C1`, the INHIBITION is given as 38.1%.

`OC(COc1ccccc1)CN1CCN(c2nccs2)CC1` (stereo unspecified): the INHIBITION is 27.7%.

Take `Fc1ccc(CN2CCc3ncnc(C4CC4)c3CC2)cc1`: the INHIBITION is on record as 39.5%.

As for `FC(F)(F)c1cccc(N2CCC(NCc3cccnc3)CC2)c1`, the INHIBITION came out at 71.2%.

As to `Cc1nccn1-c1ccc(C(C)Nc2cnn(C)c(=O)c2Cl)cc1` (stereo unspecified), the INHIBITION is on record as 52.6%.

For the compound `COCC1CC2(CCN(C(=O)c3cncc(C)c3)CC2)CO1` (stereo unspecified), the INHIBITION is reported as -26.1%.

Turning to `CCC(c1ccccc1)N1CCN(CCO)CC1` (stereo unspecified), the INHIBITION turned out to be 52.1%.

Consider `CC(C)CN1C[C@@H]2C[C@H](C(=O)NCc3cccnc3)[C@H](C1)O2`, for which the INHIBITION amounted to 58.5%.

On to `Cc1cc(C)cc(CCC(=O)N2CCN(c3cc(C)nc(N)n3)CC2)c1`, for which the INHIBITION is 80.5%.
